An excerpt weighted towards active compounds, which were near 27% of everything screened.
sEH inhibitor = inhibitors of human soluble epoxide hydrolase | inhibition, % at 2 µM | recombinant human sEH enzymatic activity assay | 91,000 tested, 0.34% active; in the data active = inhibition above about 80%
Target sequence (P34913 whole entry, looked up): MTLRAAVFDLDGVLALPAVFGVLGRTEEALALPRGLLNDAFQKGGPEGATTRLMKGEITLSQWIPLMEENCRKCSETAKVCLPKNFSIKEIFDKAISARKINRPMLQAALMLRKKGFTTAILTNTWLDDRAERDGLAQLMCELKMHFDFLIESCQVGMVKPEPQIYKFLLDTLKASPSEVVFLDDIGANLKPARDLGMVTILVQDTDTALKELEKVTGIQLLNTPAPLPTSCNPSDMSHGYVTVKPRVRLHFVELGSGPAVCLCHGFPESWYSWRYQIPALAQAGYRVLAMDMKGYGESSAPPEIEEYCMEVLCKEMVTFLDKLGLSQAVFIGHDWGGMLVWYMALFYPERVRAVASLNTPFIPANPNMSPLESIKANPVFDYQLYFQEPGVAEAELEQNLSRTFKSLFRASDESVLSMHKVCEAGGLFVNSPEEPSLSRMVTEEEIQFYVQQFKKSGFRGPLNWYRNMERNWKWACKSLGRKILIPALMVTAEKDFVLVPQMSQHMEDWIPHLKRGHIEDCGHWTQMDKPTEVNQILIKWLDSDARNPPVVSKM
CYP2C19 inhib = inhibitors of human CYP2C19. P33261. CYP2C19 Supersomes, luciferin-H EGE luminescence, 30 min. inhibition, % at 5 µM. 96,000 tested, 21% active. AID 778;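 active = CYP2C19 inhibition above a set limit at 5 µM in the primary screen, cut at about 50% in these data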;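 note: plate controls were negative control wells for no effect and 2.5 mM tranylcypromine positive control for full effect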
sEH activator = soluble epoxide hydrolase (human) activation | 91,000 tested, 0.04% active | activation, % at 2 µM | purified human sEH enzymatic activity, activator screen; in the data active = activation above about 37%
CYP2C9 inhib = blocks human cytochrome P450 2C9 | CYP2C9 Supersomes, luciferin-H conversion, luminescence | inhibition, % at 5 µM | 96,000 tested, 20% active;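 active = blocking of liver enzyme CYP2C9 beyond about 50% at 5 µM, limit read from the data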
CYP2C9 activ = CYP2C9 (human) activation | P11712 | recombinant CYP2C9, luciferin-H conversion, luminescence; stronger effect = higher value; factor 1 = untreated enzyme, 0 = blocked | activation factor at 5 µM | 96,000 tested, 1.4% active;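 active = activation factor of 2 or more for CYP2C9 at a 5 µM dose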;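 note: 0 = sulfaphenazole-blocked wells and 1 = vehicle-only wells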
CYP2C19 act = activators of human cytochrome P450 2C19 | AID 1025 | recombinant CYP2C19, luciferin-H EGE luminescence; stronger effect = higher value; 0 = fully inhibited enzyme, 1 = untreated enzyme | 96,000 tested, under 10 active | activation factor at 5 µM | P33261;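 active = activation factor of at least 2 at 5 µM in the primary screen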;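 note: 0 = wells with 2.5 mM tranylcypromine and 1 = vehicle-only wells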
The depositor's hits bear a star.

Screening CNC(=S)N1N=C(c2ccc(C)cc2)CC1c1ccc(Br)cc1 (stereo unspecified) returned sEH inhibitor 7, CYP2C19 inhib 55*, sEH activator -4, CYP2C9 inhib 92*, CYP2C9 activ 0.1 and CYP2C19 act 0.4.
O=C(Nc1ccc2c(c1)C(=O)N(CC1CCCO1)C2=O)c1ccc(Cl)c(Cl)c1 (stereo unspecified) was read as sEH inhibitor 58, CYP2C19 inhib -27, sEH activator -57, CYP2C9 inhib 26, CYP2C9 activ 0.7 and CYP2C19 act 1.3.
O=C(Nc1ccccc1)N1CCN2C(=O)c3ccccc3C12c1ccccc1 (stereo unspecified) was read as sEH inhibitor 49, CYP2C19 inhib 93*, sEH activator -48, CYP2C9 inhib 96*, CYP2C9 activ 0 and CYP2C19 act 0.1.
`CCOc1ccc(S(=O)(=O)Nc2ccc(C(=O)N/N=C(\C)c3ccc(-n4ccnc4)cc3)cc2)cc1` gave sEH inhibitor 15, CYP2C19 inhib 99*, sEH activator -16, CYP2C9 inhib 99*, CYP2C9 activ 0 and CYP2C19 act 0.
`COCC(C)NC(=O)C1CC(c2cccc(Br)c2)=NO1` (stereo unspecified) gave sEH inhibitor -3, CYP2C19 inhib 0, sEH activator 3, CYP2C9 inhib -110, CYP2C9 activ 2.1* and CYP2C19 act 1.
Screening CCc1nc2ccccc2n1CCC(C)C returned sEH inhibitor -12, CYP2C19 inhib 42, sEH activator 9, CYP2C9 inhib 22, CYP2C9 activ 0.8 and CYP2C19 act 0.6.
Screening COc1ccc(C2CC(c3c(Cl)cccc3Cl)n3nc(N)nc3N2)cc1 (stereo unspecified) returned sEH inhibitor -6, CYP2C19 inhib 62*, sEH activator 8, CYP2C9 inhib -5, CYP2C9 activ 1.1 and CYP2C19 act 0.4.
`Cc1ccc(S(=O)(=O)N(C)CC(=O)NCc2ccncc2)cc1` gave sEH inhibitor -4, CYP2C19 inhib 90*, sEH activator 6, CYP2C9 inhib 80*, CYP2C9 activ 0.2 and CYP2C19 act 0.1.
`Cc1cccc(C)c1OCC(=O)Nc1oc(-c2ccccc2)c(-c2ccccc2)c1C#N` gave sEH inhibitor 3 and sEH activator 0.
CNC(=O)c1ccsc1NC(=O)c1ccc(Cl)s1 was read as sEH inhibitor 5, CYP2C19 inhib 77*, sEH activator -2, CYP2C9 inhib 68*, CYP2C9 activ 0.3 and CYP2C19 act 0.2.
For O=C(CSc1ccccc1)N1CCc2ccccc21 the results were sEH inhibitor 6, CYP2C19 inhib 94*, sEH activator -3, CYP2C9 inhib 20, CYP2C9 activ 0.8 and CYP2C19 act 0.1.
CC(C)CNC(=S)NC1CC2CCC(C1)N2Cc1ccccc1 (stereo unspecified) was read as sEH inhibitor 14 and sEH activator -12.
Screening CC(C)NC(=O)c1ccc(OC2CSC2)cc1 returned sEH inhibitor 13, CYP2C19 inhib 8, sEH activator -14, CYP2C9 inhib 0, CYP2C9 activ 1 and CYP2C19 act 0.9.
Screening Cc1cc2cc(C(c3nnnn3Cc3ccco3)N3CCc4ccccc4C3)c(=O)[nH]c2cc1C (stereo unspecified) returned sEH inhibitor 0, CYP2C19 inhib 4, sEH activator 0, CYP2C9 inhib 8, CYP2C9 activ 0.9 and CYP2C19 act 1.
`CC(C)(C)NC(=O)NC(=O)COC(=O)c1ccco1` gave CYP2C19 inhib -5, CYP2C9 inhib -11, CYP2C9 activ 1.1 and CYP2C19 act 1.
`Cn1cccc1Cc1nnc(SCC(=O)Nc2ccc(F)cc2)n1-c1ccc(F)cc1` gave sEH inhibitor 4, CYP2C19 inhib 10, sEH activator -5, CYP2C9 inhib 28, CYP2C9 activ 0.7 and CYP2C19 act 0.9.
Screening CC12C(=O)N(Cc3ccccc3)C(=O)C1C1C=CC2C1 (stereo unspecified) returned CYP2C19 inhib 89*, CYP2C9 inhib 20, CYP2C9 activ 0.8 and CYP2C19 act 0.1.
For Cc1ccc(C(=O)N/C(=C\c2sccc2C)C(=O)NCc2ccco2)cc1 the results were sEH inhibitor -2, CYP2C19 inhib 18, sEH activator 0, CYP2C9 inhib 34, CYP2C9 activ 0.7 and CYP2C19 act 0.8.
Screening O=C1CC(NC23CC4CC(CC(C4)C2)C3)C(=O)N1c1ccc2c(c1)OCO2 (stereo unspecified) returned sEH inhibitor -4, CYP2C19 inhib 7, sEH activator 1, CYP2C9 inhib 2, CYP2C9 activ 1 and CYP2C19 act 0.9.
For CC(C)(C)n1nnnc1CN1CCSCC1 the results were sEH inhibitor 7, CYP2C19 inhib 31, sEH activator -4, CYP2C9 inhib 0, CYP2C9 activ 1 and CYP2C19 act 0.7.
COc1ccc(C(C(=O)NC(C)(C)C)N(Cc2ccco2)C(=O)CCC(=O)Nc2cc(C)on2)cc1 (stereo unspecified) was read as sEH inhibitor -17, CYP2C19 inhib 38, sEH activator 16, CYP2C9 inhib 69*, CYP2C9 activ 0.3 and CYP2C19 act 0.6.
`O=C(COc1ccc(F)c(Cl)c1)c1ccc[nH]1` gave sEH inhibitor 3, CYP2C19 inhib 74*, sEH activator -3, CYP2C9 inhib 12, CYP2C9 activ 0.9 and CYP2C19 act 0.3.
Screening CCOC(=O)C(=O)Nc1ccccc1C(=O)Nc1ccc(OC)cc1 returned sEH inhibitor 0, CYP2C19 inhib 37, sEH activator -1, CYP2C9 inhib 52*, CYP2C9 activ 0.5 and CYP2C19 act 0.6.
Cn1c(Cn2nnc(-c3ccccc3)n2)nnc1SCc1ccccc1Cl was read as sEH inhibitor -4, CYP2C19 inhib -10, sEH activator 4, CYP2C9 inhib 64*, CYP2C9 activ 0.4 and CYP2C19 act 1.1.
Screening COc1cc(C(=O)NCCOc2cccc(C)c2)c(Br)c(OC)c1OC returned sEH inhibitor 9, CYP2C19 inhib 52*, sEH activator -9, CYP2C9 inhib -19, CYP2C9 activ 1.2 and CYP2C19 act 0.5.
Screening CC(=O)c1ccc2c(c1)Nc1ccccc1S2 returned CYP2C19 inhib 12, CYP2C9 inhib 57*, CYP2C9 activ 0.4 and CYP2C19 act 0.9.
CCn1c(SCC(=O)c2ccc(F)cc2)nnc1-c1ccoc1C was read as sEH inhibitor -10, CYP2C19 inhib 38, sEH activator 10, CYP2C9 inhib 31, CYP2C9 activ 0.7 and CYP2C19 act 0.6.
Screening Cc1nc2ccc(NC3=NCCCCC3)cc2s1 returned sEH inhibitor 0, CYP2C19 inhib -3, sEH activator 2, CYP2C9 inhib -3, CYP2C9 activ 1 and CYP2C19 act 1.
Screening O=C1c2ccccc2C(Nc2ccc(Cl)cn2)N1c1ccccn1 (stereo unspecified) returned sEH inhibitor 2 and sEH activator -2.
